These results are taken from PubChem BioAssay (EPA / NIEHS).

In assay [1] the target is human RAR-related Orphan Receptor gamma (RORg), RORC (gene 6097) (UniProt P51449). Kind of assay: ATG_RORg_TRANS: Attagene TRANS-FACTORIAL HepG2 Assay for human RAR-related Orphan Receptor gamma (RORg) (AID 2283011; active means hit-call score of the fitted dose curve at least 0.9, where 1 is the maximum). A digest of the protocol:
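Readout: reporter transcript induction (RT-PCR, fluorescent primer extension, capillary electrophoresis) after 24 h compound exposure of transiently transfected HepG2 cells carrying a RORg-Gal4 chimera and GAL4-UAS reporters; DMSO served as baseline, with increasing signal fitted.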

In assay [2] the target is human Retinoid X Receptor beta (RXRb), RXRB (gene 6257) (UniProt P28702). In words: ATG_RXRb_TRANS: Attagene TRANS-FACTORIAL HepG2 Assay for human Retinoid X Receptor beta (RXRb) (AID 2283013; active means hit-call score of the fitted dose curve at least 0.9, where 1 is the maximum). In outline: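 Multiplexed TRANS reporter assay in HepG2; 24 h dosing; reporter mRNA by RT-PCR/CE fluorescence; gain-of-signal relative to DMSO.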
Sequence of human Retinoid X Receptor beta (RXRb), RXRB (gene 6257) (P28702 whole entry, looked up): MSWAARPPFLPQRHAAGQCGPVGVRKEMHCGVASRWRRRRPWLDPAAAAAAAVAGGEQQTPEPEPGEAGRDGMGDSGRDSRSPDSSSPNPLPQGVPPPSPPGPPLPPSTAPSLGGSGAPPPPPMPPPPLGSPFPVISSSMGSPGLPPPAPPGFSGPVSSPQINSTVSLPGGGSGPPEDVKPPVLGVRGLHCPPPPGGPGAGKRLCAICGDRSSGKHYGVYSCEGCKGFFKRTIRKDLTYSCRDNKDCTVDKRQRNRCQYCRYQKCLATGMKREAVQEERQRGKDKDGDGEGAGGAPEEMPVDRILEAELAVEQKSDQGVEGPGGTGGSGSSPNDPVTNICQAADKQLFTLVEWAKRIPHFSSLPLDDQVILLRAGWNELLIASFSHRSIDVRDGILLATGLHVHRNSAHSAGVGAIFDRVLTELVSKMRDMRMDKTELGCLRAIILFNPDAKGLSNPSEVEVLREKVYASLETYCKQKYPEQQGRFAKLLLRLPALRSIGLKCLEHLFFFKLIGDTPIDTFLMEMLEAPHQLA
Read-out in assay [3]: E-selectin (Homo sapiens) (UniProt P16581)
Kind of assay: BSK_3C_Eselectin: BioMAP Diversity Plus: 3C Assay for Eselectin Biomarker Activity (AID 2283015).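 On outcome: cell surface E-selectin protein quantified by ELISA 24 h after dosing.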 Particulars: primary human endothelial cells (HUVEC); actives raise or lower the signal. In outline: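 Primary human umbilical vein endothelial cells (3C system) were dosed with chemical and cell-surface E-selectin measured by ELISA 24 h later. Bidirectional curve fitting used DMSO as negative control and baseline.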

Read-out in assay [4]: Interleukin-1 alpha (IL1a), IL1A (gene 3552)
Kind of assay: BSK_BE3C_IL1a: BioMAP Diversity Plus: BE3C Assay for Interleukin-1 alpha (IL1a) Biomarker Activity (AID 2283016). To be noted: primary human bronchial epithelial cells; actives raise or lower the signal. A digest of the protocol: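 Cultures of primary human bronchial epithelial cells receive test chemical. After 24 h, IL-1a is quantified by ELISA, while parallel wells are fixed in TCA and SRB-stained for total protein. Changes in either direction are fitted relative to DMSO.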

Read-out in assay [5]: Monocyte Chemoattractant Protein-1 (MCP1), CCL2 (gene 6347)
Kind of assay: BSK_3C_MCP1: BioMAP Diversity Plus: 3C Assay for Monocyte Chemoattractant Protein-1 (MCP1) Biomarker Activity (AID 2283017). To be noted: primary human endothelial cells (HUVEC); actives raise or lower the signal. A digest of the protocol: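 Primary human umbilical vein endothelial cells (3C system) were exposed to test chemical for 24 h, after which MCP-1 was quantified by ELISA. Activity was fitted bidirectionally against DMSO as negative control and baseline.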

Read-out in assay [6]: Monocyte Chemoattractant Protein-1 (MCP1), CCL2 (gene 6347)
In words: BSK_4H_MCP1: BioMAP Diversity Plus: 4H Assay for Monocyte Chemoattractant Protein-1 (MCP1) Biomarker Activity (AID 2283018). Particulars: primary human endothelial cells (HUVEC); actives raise or lower the signal. In outline:
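Readout: MCP-1 ELISA on compound-treated HUVEC, sampled 24 h post-dosing. Baseline and negative control DMSO; bidirectional fit. Overt toxicity checked alongside by sulforhodamine B protein staining at time of biomarker measurement.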

Read-out in assay [7]: Human Leukocyte Antigen - DR isotype (HLADR), HLA-DRA (gene 3122)
Kind of assay: BSK_3C_HLADR: BioMAP Diversity Plus: 3C Assay for Human Leukocyte Antigen - DR isotype (HLADR) Biomarker Activity (AID 2283019). To be noted: primary human endothelial cells (HUVEC); actives raise or lower the signal. A digest of the protocol: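 Primary human umbilical vein endothelial cells (3C system) were dosed with compound and cell-surface HLA-DR was quantified by ELISA at 24 h. Activity was fitted bidirectionally against DMSO as negative control and baseline.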

Read-out in assay [8]: Interleukin-8 (IL8), CXCL8 (gene 3576)
In words: BSK_3C_IL8: BioMAP Diversity Plus: 3C Assay for Interleukin-8 (IL8) Biomarker Activity (AID 2283020). Particulars: primary human endothelial cells (HUVEC); actives raise or lower the signal. In outline: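 Human vascular endothelial cells (umbilical vein) in the 3C system; IL-8 level detected by ELISA at 24 h post-dose, with DMSO as baseline.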

Assay [9] has as its target human Vitamin D Receptor (VDR), VDR (gene 7421) (UniProt P11473). In words: ATG_VDR_TRANS: Attagene TRANS-FACTORIAL HepG2 Assay for human Vitamin D Receptor (VDR) (AID 2283022; active means hit-call score of the fitted dose curve at least 0.9, where 1 is the maximum). A digest of the protocol:
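HepG2 cells were transiently transfected with multiple GAL4-UAS reporter units, so signal reflects exogenous chimeric receptor-Gal4 activity. After 24 h compound exposure, reporter mRNA was measured by RT-PCR, fluorescent labelling and capillary electrophoresis, fitted for gain of signal versus DMSO.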

Read-out in assay [10]: Matrix Metallopeptidase 1 (MMP1), MMP1 (gene 4312)
In words: BSK_BE3C_MMP1: BioMAP Diversity Plus: BE3C Assay for Matrix Metallopeptidase 1 (MMP1) Biomarker Activity (AID 2283024). Particulars: primary human bronchial epithelial cells; actives raise or lower the signal. A digest of the protocol: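 Dose cells, wait 24 h, run MMP1 ELISA; cells are human bronchial epithelial primaries. Both increases and decreases relative to DMSO counted.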

The nature of assay [11]: BSK_3C_Vis: BioMAP Diversity Plus: 3C Assay for Morphology Visualization (AID 2283025).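 Further: fitted both ways so gain or loss versus DMSO counts.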 Particulars: primary human endothelial cells (HUVEC). A digest of the protocol: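 Endothelial cells from human umbilical vein were treated with test chemicals for 24 h and inspected by light microscopy for changes in cell conformation.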
Read-out in assay [12]: Pselectin, SELP (gene 6403)
Kind of assay: BSK_4H_Pselectin: BioMAP Diversity Plus: 4H Assay for Pselectin Biomarker Activity (AID 2283026). Particulars: primary human endothelial cells (HUVEC); actives raise or lower the signal. A digest of the protocol: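 Human vascular endothelium from umbilical vein; P-selectin measured by ELISA at 24 h post-dose, with cytotoxicity checked by sulforhodamine B total-protein staining in parallel cultures (0.1% SRB after 10% TCA fixation, read at 560 nm).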

Assay [13] in a line: BSK_4H_SRB: Viability Assessment in the BioMAP Diversity Plus: 4H Assay (AID 2283027).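 Further: cells exposed to compound for 24 h before staining.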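 On AC50: curves fitted both ways versus DMSO so AC50 may be loss or gain.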 Particulars: primary human endothelial cells (HUVEC). In outline: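 Human umbilical vein endothelial cells were dosed with chemical and, after 24 h, fixed with 10% TCA, stained with 0.1% sulforhodamine B, and read at 560 nm to give total protein as a cytotoxicity measure. Bidirectional fitting relative to DMSO control.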

Read-out in assay [14]: Thrombomodulin, THBD (gene 7056)
Kind of assay: BSK_3C_Thrombomodulin: BioMAP Diversity Plus: 3C Assay for Thrombomodulin Biomarker Activity (AID 2283029). Particulars: primary human endothelial cells (HUVEC); actives raise or lower the signal. A digest of the protocol:
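Thrombomodulin ELISA, human primary HUVEC, 24 h post-dose; data fitted in both directions relative to DMSO.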

Read-out in assay [15]: Urokinase-type plasminogen activator receptor (uPAR), PLAUR (gene 5329)
In words: BSK_4H_uPAR: BioMAP Diversity Plus: 4H Assay for Urokinase-type plasminogen activator receptor (uPAR) Biomarker Activity (AID 2283030). Particulars: primary human endothelial cells (HUVEC); actives raise or lower the signal. In outline: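 Primary human umbilical vein endothelial cells were exposed to chemical for 24 h before cell-surface uPAR was quantified by ELISA. Activity was fitted bidirectionally against the DMSO negative control baseline.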

For assay [16], the target named is human Thyroid Receptor alpha (THRa1), THRA (gene 7067) (UniProt P10827). Kind of assay: ATG_THRa1_TRANS: Attagene TRANS-FACTORIAL HepG2 Assay for human Thyroid Receptor alpha (THRa1) (AID 2283014; active means hit-call score of the fitted dose curve at least 0.9, where 1 is the maximum). A digest of the protocol:
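HepG2 cells transiently transfected with multiplexed GAL4-UAS reporter units for exogenous chimeric THRa1-Gal4; reporter mRNA measured 24 h after dosing by RT-PCR, 6-FAM labelling, HpaI digestion and capillary electrophoresis. Gain-of-signal fitted versus DMSO baseline.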

A short description of assay [17]: BSK_BE3C_SRB: Viability Assessment in the BioMAP Diversity Plus: BE3C Assay (AID 2283028). To be noted: primary human bronchial epithelial cells. In outline: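 Human primary bronchial epithelial cells were exposed to test chemicals for 24 h. Total protein in parallel cultures was then measured by staining with 0.1% sulforhodamine B after 10% TCA fixation, with absorbance read at 560 nm. Activity was fitted bidirectionally against DMSO.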

Assay [18] deals with Retinoic acid receptor RXR-alpha (Homo sapiens) (UniProt P19793). In words: ATG_RXRa_TRANS: Attagene TRANS-FACTORIAL HepG2 Assay for human Retinoid X Receptor alpha (RXRa) (AID 2283012; active means hit-call score of the fitted dose curve at least 0.9, where 1 is the maximum). A digest of the protocol: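 Cells (HepG2) carried transiently transfected GAL4-responsive reporter units. Following a 24 h chemical incubation, reporter mRNA induction was read via RT-PCR fragment analysis; DMSO served as negative control and baseline.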
Sequence of Retinoic acid receptor RXR-alpha (Homo sapiens) (P19793 whole entry, looked up, the tested form may be a part): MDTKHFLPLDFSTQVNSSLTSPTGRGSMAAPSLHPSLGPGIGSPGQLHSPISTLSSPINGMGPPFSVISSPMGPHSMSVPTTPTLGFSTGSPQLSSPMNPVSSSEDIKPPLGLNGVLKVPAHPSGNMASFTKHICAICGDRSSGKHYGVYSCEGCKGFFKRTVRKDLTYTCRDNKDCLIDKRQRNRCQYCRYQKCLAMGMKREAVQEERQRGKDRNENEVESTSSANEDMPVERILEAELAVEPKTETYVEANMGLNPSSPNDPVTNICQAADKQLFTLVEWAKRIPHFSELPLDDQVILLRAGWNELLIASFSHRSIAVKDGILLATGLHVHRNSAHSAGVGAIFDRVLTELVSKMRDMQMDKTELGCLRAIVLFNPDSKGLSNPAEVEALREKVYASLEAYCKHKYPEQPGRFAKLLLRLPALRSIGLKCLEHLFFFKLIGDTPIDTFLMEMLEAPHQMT

Read-out in assay [19]: Monokine induced gamma interferon (MIG), CXCL9 (gene 4283)
In words: BSK_3C_MIG: BioMAP Diversity Plus: 3C Assay for Monokine induced gamma interferon (MIG) Biomarker Activity (AID 2283021). Particulars: primary human endothelial cells (HUVEC); actives raise or lower the signal. In outline:
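After 24 h of treatment, human umbilical vein endothelial cultures (3C system) had their MIG biomarker level determined by ELISA, with DMSO serving as negative control.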

Assay [20] can be described thus: BSK_3C_SRB: Viability Assessment in the BioMAP Diversity Plus: 3C Assay (AID 2283023).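 Further: fitted both ways against DMSO so a hit may be signal rise or drop.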 To be noted: primary human endothelial cells (HUVEC). A digest of the protocol:
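Primary human umbilical vein endothelial cells in the 3C system were read 24 h after compound dosing. Total protein was stained with 0.1% sulforhodamine B after 10% TCA fixation and read at 560 nm, with bidirectional fitting against DMSO as baseline.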

Results filed as inconclusive are left out. Active and inactive are the calls of the source. How the source made its calls, unless noted: active means hit-call score of the fitted dose curve at least 0.9, where 1 is the maximum; inactive means score below 0.9.

Sequence of E-selectin (Homo sapiens) (P16581 whole entry, looked up): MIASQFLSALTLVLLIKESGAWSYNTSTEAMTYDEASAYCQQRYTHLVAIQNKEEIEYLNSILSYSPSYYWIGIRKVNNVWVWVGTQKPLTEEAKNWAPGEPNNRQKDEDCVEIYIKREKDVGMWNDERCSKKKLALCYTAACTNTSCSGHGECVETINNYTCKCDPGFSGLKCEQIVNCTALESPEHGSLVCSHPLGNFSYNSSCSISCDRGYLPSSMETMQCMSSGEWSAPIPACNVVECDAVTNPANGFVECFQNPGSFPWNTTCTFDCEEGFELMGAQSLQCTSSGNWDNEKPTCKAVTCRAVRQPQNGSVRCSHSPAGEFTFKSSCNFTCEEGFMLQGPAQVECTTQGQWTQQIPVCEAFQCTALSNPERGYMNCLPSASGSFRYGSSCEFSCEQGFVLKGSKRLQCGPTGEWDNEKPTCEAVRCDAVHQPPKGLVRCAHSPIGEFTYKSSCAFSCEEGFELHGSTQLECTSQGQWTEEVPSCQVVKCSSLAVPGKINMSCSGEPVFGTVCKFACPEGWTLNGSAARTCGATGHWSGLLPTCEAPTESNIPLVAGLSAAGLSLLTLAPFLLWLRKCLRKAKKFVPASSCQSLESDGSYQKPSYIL
Sequence of human Thyroid Receptor alpha (THRa1), THRA (gene 7067) (P10827 whole entry, looked up, the tested form may be a part): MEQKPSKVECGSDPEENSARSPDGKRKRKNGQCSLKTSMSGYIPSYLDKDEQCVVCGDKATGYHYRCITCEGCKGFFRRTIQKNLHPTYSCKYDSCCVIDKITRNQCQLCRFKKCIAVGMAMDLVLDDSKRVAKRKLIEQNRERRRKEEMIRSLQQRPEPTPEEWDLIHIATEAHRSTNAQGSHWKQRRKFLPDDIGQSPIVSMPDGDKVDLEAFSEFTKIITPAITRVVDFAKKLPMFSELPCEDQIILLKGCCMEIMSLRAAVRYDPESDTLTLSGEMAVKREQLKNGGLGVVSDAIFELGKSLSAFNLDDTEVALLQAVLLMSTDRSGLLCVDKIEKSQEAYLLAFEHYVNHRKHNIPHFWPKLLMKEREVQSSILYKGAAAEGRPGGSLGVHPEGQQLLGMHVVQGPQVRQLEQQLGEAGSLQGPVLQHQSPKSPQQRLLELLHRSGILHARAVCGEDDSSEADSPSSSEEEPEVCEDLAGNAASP
Sequence of human RAR-related Orphan Receptor gamma (RORg), RORC (gene 6097) (P51449 whole entry, looked up, the tested form may be a part): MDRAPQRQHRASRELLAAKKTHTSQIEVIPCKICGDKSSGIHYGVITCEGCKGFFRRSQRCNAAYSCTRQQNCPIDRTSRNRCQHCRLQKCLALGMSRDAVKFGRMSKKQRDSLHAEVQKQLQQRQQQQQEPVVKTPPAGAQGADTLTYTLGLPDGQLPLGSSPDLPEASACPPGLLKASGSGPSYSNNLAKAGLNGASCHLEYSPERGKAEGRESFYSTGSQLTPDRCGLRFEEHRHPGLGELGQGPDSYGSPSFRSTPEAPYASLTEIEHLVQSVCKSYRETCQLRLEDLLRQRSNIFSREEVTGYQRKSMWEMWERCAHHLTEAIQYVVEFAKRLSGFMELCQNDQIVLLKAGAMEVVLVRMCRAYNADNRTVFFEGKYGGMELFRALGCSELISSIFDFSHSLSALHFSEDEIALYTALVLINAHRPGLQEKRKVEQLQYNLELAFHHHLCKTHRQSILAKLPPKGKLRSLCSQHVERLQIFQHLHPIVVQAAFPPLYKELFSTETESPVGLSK
Sequence of human Vitamin D Receptor (VDR), VDR (gene 7421) (P11473 whole entry, looked up, the tested form may be a part): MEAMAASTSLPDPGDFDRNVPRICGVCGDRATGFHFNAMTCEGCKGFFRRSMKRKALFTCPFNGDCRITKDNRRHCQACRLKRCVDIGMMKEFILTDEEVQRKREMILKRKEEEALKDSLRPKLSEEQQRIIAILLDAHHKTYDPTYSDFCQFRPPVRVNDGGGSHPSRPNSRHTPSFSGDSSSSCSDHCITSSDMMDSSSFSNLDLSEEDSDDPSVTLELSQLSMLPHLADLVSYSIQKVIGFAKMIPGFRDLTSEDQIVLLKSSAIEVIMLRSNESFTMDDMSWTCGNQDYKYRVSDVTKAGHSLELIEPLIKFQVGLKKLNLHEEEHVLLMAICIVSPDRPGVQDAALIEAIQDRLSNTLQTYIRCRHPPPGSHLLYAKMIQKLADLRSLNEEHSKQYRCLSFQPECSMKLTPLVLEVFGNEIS

Consider `CNC(=O)[C@H]1O[C@@H](n2cnc3c(NCc4cc(Cl)ccc4OCc4cc(C)no4)ncnc32)[C@H](O)[C@@H]1N`, for which the result in assay [1], in assay [2], in [3], in assay [4], in assay [5] and in assay [6] was inactive. Moreover, the outcome in assay [7], in assay [8], in [9], in assay [10], in [11] and in assay [12] was inactive. Also, the result in assay [13], in assay [14] and in [15] was inactive.
Regarding `Nc1nc(N)c2nc(CNc3ccc(C(=O)N[C@@H](CCC(=O)O)C(=O)O)cc3)cnc2n1`, the call in assay [1], in [2], in assay [16], in [3], in [4] and in [5] was inactive. The result in [6], in assay [7], in assay [8], in assay [9], in assay [10] and in [11] was inactive. The outcome in [12], in [13], in [17], in assay [14] and in assay [15] was inactive.
As for `O=C(O)CCCCC(=O)O`, the molecule was classed as inactive in [1], in assay [18], in [2], in [3], in assay [4] and in assay [5]. In addition, the outcome in assay [6], in assay [7], in assay [8], in assay [10], in assay [11] and in assay [12] was inactive. In addition, the result in [13], in assay [14] and in [15] was inactive.
For `Nc1ccc2c(c1)C(=O)c1ccccc1C2=O`, the molecule was classed as inactive in [1], in assay [2], in [16], in [3], in assay [4] and in [5]. Also, the outcome in assay [6], in [7], in assay [8], in assay [19], in [20] and in assay [10] was inactive. For the same molecule, the result in [11], in assay [12], in [13], in assay [17], in [14] and in [15] was inactive.
As a reminder, the AC50 is the concentration at which the activity in the assay is half-maximal. As for `CNCc1cc(F)ccc1Oc1ccc(Cl)c(Cl)c1`, the call in assay [1], in [18], in assay [2], in [16], in assay [4] and in assay [19] was inactive. Moreover, the molecule was called inactive in assay [9], in [10], in assay [11], in assay [17] and in assay [14]. Besides, the AC50 in assay [3] was 4.88 µM (active); in [5] it was 20 µM (active); in [6] it was 11.6 µM (active); in assay [7], 32.4 µM (active); in assay [8], 20 µM (active); in assay [12], 26 µM (active). The values for the AC50 in assay [13] and in assay [15] were 26.1 µM (active) and 26.9 µM (active), respectively.
For the molecule `C=CCOC(=O)c1ccccc1C(=O)OCC=C`, the result in [18], in assay [2], in [3], in [4], in assay [5] and in [6] was inactive. The result in assay [7], in assay [8], in [20], in assay [10], in assay [11] and in assay [12] was inactive. Moreover, the result in assay [13], in [17], in [14] and in assay [15] was inactive.
In the case of `Cc1ccc(C)c(C)c1`, the call in assay [18], in assay [3], in assay [4], in assay [5], in assay [6] and in assay [7] was inactive. For the same molecule, the outcome in assay [8], in assay [19], in [20], in [10], in [11] and in [12] was inactive. The result in [13], in assay [17], in assay [14] and in [15] was inactive.
As for `CC(=O)C(C)=CC1C(C)=CCCC1(C)C` (stereo unspecified), the outcome in assay [18], in [3], in assay [4], in [5], in assay [6] and in [7] was inactive. Also, the outcome in assay [8], in [20], in assay [10], in assay [11], in [12] and in assay [13] was inactive. In addition, the outcome in [14] and in assay [15] was inactive. In assay [2], the AC50 was 27.9 µM (active).
